# Assay results from ChEMBL document CHEMBL3988442, “University of Dundee, Small-Polar-MMV Screening Library” (2021).
# For some of these results: Entries with a potency or affinity are not part of this list.
# Columns and labels:
# Design in all cases: scale not given: direction of the effect not stated beside the values
# [1] = biological target: Protein translocase subunit SecA (Escherichia coli (strain K12)) (UniProt P10408); assay: Assay to Identify E. coli SecA ATPase Inhibitors; type: functional; settings: 30 µM
# Sequence of Protein translocase subunit SecA (Escherichia coli (strain K12)) (P10408 whole entry): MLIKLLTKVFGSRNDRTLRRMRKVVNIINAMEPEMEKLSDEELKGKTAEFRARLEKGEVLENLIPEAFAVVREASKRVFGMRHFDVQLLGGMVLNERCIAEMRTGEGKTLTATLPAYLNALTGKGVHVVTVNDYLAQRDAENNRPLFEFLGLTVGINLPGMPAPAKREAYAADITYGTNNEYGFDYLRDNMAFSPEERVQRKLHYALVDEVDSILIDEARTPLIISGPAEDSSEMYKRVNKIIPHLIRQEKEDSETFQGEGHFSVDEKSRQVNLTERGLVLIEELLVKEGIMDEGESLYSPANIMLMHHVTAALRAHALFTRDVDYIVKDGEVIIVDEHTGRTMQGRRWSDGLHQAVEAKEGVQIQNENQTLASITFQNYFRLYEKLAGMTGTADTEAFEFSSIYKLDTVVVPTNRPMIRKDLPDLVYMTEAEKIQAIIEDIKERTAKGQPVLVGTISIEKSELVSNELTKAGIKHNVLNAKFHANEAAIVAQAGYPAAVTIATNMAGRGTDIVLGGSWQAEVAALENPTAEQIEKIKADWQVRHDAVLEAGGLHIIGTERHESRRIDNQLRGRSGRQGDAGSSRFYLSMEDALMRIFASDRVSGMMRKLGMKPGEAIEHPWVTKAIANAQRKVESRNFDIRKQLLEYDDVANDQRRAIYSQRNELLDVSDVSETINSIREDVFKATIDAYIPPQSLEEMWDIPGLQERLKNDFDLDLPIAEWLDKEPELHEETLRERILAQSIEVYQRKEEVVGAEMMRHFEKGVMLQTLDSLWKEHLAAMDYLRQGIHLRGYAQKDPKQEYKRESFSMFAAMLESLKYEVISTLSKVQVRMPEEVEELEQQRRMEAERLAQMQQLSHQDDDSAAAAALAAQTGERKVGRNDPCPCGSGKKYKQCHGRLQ
# [2] = biological target: T1, Ubiquitin-activating enzyme e1, putative (Leishmania donovani (strain BPK282A1)) (UniProt E9BSI1); assay: Leishmania donovani Ubiquitin Activating Enzyme (LdE1); type: functional; settings: 30 µM
# T1 sequence (whole entry): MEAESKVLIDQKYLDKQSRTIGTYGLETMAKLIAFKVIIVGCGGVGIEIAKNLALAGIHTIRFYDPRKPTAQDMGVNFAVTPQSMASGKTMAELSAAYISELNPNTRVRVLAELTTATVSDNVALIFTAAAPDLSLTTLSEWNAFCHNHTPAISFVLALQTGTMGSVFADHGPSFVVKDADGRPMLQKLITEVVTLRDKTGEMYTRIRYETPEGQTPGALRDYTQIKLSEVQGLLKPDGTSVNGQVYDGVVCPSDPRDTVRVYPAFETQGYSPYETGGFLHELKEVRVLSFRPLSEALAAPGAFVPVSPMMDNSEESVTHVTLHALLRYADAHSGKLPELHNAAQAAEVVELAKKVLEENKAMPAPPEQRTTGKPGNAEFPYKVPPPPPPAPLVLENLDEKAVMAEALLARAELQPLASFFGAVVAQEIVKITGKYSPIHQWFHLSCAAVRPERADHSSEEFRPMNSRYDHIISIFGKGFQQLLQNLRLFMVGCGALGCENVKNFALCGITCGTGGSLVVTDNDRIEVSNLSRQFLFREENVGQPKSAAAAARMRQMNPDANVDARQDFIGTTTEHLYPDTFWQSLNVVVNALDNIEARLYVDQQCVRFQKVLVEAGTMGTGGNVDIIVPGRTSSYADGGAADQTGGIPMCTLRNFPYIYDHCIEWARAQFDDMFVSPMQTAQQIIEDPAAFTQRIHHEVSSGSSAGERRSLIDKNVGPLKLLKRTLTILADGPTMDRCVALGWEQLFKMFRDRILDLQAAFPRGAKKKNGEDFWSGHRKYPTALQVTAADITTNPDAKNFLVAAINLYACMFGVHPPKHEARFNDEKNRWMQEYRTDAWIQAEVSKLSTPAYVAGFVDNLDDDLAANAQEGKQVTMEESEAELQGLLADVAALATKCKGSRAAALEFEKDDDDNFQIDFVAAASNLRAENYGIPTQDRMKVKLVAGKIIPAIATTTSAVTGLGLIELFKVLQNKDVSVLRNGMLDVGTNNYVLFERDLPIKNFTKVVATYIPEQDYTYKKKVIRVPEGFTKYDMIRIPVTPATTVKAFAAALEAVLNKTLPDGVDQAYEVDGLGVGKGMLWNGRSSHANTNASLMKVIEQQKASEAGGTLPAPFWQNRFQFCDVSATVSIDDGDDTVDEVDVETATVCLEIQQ
# [3] = biological target: AMP-activated protein kinase, AMPK (Homo sapiens) (UniProt P54646+O43741+P54619+Q9UGJ0+Q9Y478+Q13131+Q9UGI9); assay: AMP-dependent Kinase enzyme assay. An in vitro enzyme assay that detects ADP turnover that is directly proportional to AMPK activity. This uses naive AMPK that is activated during the assay with MK-8722; type: functional; settings: 30 µM
# [4] = biological target: Sialic acid-binding Ig-like lectin 9 (Homo sapiens) (UniProt Q9Y336); assay: Hs-Siglec9 ALPHAscreen SOP 20170721; settings: 10 µM
# Sequence of Sialic acid-binding Ig-like lectin 9 (Homo sapiens) (Q9Y336 whole entry): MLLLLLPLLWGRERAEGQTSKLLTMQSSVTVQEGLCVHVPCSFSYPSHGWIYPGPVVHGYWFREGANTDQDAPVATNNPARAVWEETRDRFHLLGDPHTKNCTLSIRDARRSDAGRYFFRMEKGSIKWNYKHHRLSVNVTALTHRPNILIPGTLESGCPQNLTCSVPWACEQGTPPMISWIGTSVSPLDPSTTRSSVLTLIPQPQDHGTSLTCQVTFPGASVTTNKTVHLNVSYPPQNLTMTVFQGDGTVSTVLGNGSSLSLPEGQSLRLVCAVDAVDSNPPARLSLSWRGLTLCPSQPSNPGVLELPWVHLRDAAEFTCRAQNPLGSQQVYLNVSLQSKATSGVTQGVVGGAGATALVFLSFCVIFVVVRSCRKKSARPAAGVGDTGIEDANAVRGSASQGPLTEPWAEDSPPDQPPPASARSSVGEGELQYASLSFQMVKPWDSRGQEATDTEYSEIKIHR
# Trypanosoma cruzi = assay: Trypanosoma cruzi phosphomannomutase and mannose-1-phosphate guanylyltransferase assay; type: functional; settings: 10 µM
# [5] = biological target: T2, Arginase-2, mitochondrial (Homo sapiens) (UniProt P78540); assay: in vitro enzyme assay to detect the production of urea directly proportional to the activity of Arginase II; type: functional; settings: 33.3 µM; further: in the data most compounds retested in dose-response had high values
# T2 sequence (whole entry): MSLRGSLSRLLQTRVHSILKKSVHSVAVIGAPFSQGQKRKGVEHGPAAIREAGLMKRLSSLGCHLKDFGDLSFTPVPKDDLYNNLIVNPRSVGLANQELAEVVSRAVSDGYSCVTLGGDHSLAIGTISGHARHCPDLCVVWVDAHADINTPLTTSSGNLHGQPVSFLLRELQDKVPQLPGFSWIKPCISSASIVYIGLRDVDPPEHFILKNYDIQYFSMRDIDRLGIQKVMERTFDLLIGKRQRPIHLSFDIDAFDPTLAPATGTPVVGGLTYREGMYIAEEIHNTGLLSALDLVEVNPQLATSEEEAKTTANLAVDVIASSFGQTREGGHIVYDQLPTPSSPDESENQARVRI
# [6] = biological target: T3, Proteasome subunit beta (Trypanosoma cruzi) (UniProt O96673); assay: Trypanosoma cruzi proteasome chymotrypsin-like activity (TcProtChymo) assay.; further: in the data most compounds retested in dose-response had high values; type: functional; settings: 9.37 µM
# T3 sequence (whole entry): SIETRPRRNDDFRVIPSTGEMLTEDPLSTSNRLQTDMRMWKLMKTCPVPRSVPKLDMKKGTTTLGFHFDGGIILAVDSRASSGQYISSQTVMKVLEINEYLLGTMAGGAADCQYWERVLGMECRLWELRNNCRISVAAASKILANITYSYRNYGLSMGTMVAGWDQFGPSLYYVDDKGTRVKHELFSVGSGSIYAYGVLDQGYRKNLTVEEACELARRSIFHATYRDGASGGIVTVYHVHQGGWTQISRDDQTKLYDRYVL
# Homo sapiens = organism: Homo sapiens; assay: To identify inhibition of the IFN signalling (Jak-Stat) pathway via expression of an eGFP reporter gene under the control of an IFN-stimulated response element (ISRE) containing MxA promoter.; type: functional; settings: 30 µM
# [7] = biological target: T4, Tyrosyl-tRNA synthetase, putative (Trypanosoma cruzi (strain CL Brener)) (UniProt Q4DSP6); assay: Trypanosoma cruzi tyrosyl tRNA synthetase (TcYRS) _High Tyrosine SOP; type: functional; settings: 30 µM; further: in the data most compounds retested in dose-response had high values
# T4 sequence (whole entry): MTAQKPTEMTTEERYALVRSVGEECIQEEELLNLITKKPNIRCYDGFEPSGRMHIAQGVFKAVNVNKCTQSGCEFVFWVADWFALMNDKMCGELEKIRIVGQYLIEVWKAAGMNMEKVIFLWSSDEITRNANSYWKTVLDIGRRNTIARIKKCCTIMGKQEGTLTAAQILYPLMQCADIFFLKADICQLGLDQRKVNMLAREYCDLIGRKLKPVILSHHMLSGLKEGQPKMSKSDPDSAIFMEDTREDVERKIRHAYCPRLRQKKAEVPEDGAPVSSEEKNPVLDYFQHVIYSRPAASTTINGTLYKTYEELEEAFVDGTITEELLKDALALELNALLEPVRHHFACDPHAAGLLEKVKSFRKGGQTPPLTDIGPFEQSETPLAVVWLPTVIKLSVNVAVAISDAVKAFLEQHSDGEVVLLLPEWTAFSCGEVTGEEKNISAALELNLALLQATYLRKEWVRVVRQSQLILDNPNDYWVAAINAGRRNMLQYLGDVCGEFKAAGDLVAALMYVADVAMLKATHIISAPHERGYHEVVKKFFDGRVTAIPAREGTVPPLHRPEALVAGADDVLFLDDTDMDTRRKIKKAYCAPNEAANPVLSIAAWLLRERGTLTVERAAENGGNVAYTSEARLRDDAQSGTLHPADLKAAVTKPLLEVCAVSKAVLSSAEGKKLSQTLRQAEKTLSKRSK
# [8] = biological target: T4, Tyrosyl-tRNA synthetase, putative (Trypanosoma cruzi (strain CL Brener)); assay: Trypanosoma cruzi tyrosyl tRNA synthetase (TcYRS) SOP; type: functional; settings: 30 µM
# [9] = biological target: Chromo domain-containing protein 1 (Saccharomyces cerevisiae (strain ATCC 204508 / S288c) (Baker's yeast)) (UniProt P32657); assay: ScCHD-1 Enzyme Inhibition Assay; type: functional; settings: 30 µM; further: in the data most compounds retested in dose-response had high values
# Sequence of Chromo domain-containing protein 1 (Saccharomyces cerevisiae (strain ATCC 204508 / S288c) (Baker's yeast)) (P32657 whole entry, the tested form may be a part): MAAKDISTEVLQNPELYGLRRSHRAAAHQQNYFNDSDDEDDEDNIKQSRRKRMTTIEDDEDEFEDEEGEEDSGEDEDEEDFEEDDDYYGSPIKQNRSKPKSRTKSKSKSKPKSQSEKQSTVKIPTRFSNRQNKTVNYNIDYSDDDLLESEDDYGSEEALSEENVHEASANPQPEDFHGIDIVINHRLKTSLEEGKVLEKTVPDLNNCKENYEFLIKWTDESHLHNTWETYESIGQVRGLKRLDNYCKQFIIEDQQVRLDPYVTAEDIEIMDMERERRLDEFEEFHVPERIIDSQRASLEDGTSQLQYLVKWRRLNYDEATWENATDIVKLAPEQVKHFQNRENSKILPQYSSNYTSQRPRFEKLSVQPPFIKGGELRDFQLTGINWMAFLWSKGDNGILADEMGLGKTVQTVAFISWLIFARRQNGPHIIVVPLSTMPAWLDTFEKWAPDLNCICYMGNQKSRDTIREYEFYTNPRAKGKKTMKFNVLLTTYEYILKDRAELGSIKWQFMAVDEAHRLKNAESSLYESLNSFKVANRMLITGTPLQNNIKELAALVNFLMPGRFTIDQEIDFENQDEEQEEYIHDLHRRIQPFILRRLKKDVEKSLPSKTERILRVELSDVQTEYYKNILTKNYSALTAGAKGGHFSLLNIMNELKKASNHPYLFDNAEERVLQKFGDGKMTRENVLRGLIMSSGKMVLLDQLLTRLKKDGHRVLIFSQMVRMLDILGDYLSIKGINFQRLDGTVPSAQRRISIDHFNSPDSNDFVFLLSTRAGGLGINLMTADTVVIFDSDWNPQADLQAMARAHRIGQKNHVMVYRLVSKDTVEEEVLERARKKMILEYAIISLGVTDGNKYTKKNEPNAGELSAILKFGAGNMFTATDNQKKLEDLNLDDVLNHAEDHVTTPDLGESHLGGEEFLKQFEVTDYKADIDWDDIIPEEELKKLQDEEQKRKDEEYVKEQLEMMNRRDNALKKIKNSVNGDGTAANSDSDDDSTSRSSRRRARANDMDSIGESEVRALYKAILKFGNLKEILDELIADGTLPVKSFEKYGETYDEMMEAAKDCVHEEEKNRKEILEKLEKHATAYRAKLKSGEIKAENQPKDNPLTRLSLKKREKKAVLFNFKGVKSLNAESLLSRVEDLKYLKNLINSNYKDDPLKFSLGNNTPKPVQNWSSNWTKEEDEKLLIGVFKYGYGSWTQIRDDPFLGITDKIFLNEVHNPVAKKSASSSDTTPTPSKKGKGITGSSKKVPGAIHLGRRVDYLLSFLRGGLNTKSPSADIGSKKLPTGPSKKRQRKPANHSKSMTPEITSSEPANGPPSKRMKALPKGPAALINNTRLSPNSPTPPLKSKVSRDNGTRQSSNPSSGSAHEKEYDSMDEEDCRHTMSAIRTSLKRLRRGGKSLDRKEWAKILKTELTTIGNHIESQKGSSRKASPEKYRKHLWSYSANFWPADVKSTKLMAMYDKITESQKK
smiles,measurement,setting,value
COCCC(=O)N1CC2(CCN(Cc3cccc(Cl)c3)CC2)C1,Percent Effect,[1],-1.79%
same,Percent Effect,[2],5.33%
same,Percent Effect,[3],5.28%
same,Percent Effect,[4],2.57%
same,Percent Effect,Trypanosoma cruzi,-7.09%
same,Percent Effect,[5],3.03%
same,Percent Effect,[6],10.8%
same,Percent Effect,Homo sapiens,6%
same,Percent Effect,[7],4.25%
same,Percent Effect,[8],11.5%
same,Percent Effect,[9],-4.02%
CCc1nc(C2CCCN(C(=O)c3cn(C)nc3C)C2)no1 (stereo unspecified),Percent Effect,[1],-2.94%
same,Percent Effect,[2],5.41%
same,Percent Effect,[3],-8.22%
same,Percent Effect,[4],13.8%
same,Percent Effect,Trypanosoma cruzi,7.89%
same,Percent Effect,[5],0.185%
same,Percent Effect,[6],5.57%
same,Percent Effect,Homo sapiens,9%
same,Percent Effect,[7],3.96%
same,Percent Effect,[8],13.4%
same,Percent Effect,[9],65.5%
CCC(CC)c1cc(CNC(=O)N2CCOCC2CC)on1 (stereo unspecified),Percent Effect,[1],-3.39%
same,Percent Effect,[2],0%
same,Percent Effect,[3],-0.644%
same,Percent Effect,[4],2.45%
same,Percent Effect,Trypanosoma cruzi,7.33%
same,Percent Effect,[5],-1.24%
same,Percent Effect,[6],0.0858%
same,Percent Effect,Homo sapiens,-31.4%
same,Percent Effect,[7],0%
same,Percent Effect,[8],1.24%
same,Percent Effect,[9],-0.017%
COc1ccc(C2Nc3cc(Cl)ccc3C3=NCCN32)cc1OC (stereo unspecified),Percent Effect,[1],-5.72%
same,Percent Effect,[2],2.67%
same,Percent Effect,[3],2.8%
same,Percent Effect,[4],3.39%
same,Percent Effect,Trypanosoma cruzi,3.54%
same,Percent Effect,[5],-5.83%
same,Percent Effect,[6],13.1%
same,Percent Effect,Homo sapiens,8.26%
same,Percent Effect,[7],4.25%
same,Percent Effect,[8],8.97%
same,Percent Effect,[9],-11.7%
Cc1nn(C)c(C)c1C(C)NC(=O)Nc1cccnc1N1CCCC1 (stereo unspecified),Percent Effect,[1],-1.26%
same,Percent Effect,[2],2.7%
same,Percent Effect,[3],-19.3%
same,Percent Effect,[4],6.12%
same,Percent Effect,Trypanosoma cruzi,-3.3%
same,Percent Effect,[5],0%
same,Percent Effect,[6],0.18%
same,Percent Effect,Homo sapiens,15%
same,Percent Effect,[7],-0.493%
same,Percent Effect,[8],3.7%
same,Percent Effect,[9],-0.951%
Cc1ccc(S(=O)(=O)NC(=O)c2cccc3c2OCCO3)c(C)c1,Percent Effect,[1],-2.98%
same,Percent Effect,[2],-5.48%
same,Percent Effect,[3],7.47%
same,Percent Effect,[4],-1.04%
same,Percent Effect,Trypanosoma cruzi,-3.33%
same,Percent Effect,[5],4.54%
same,Percent Effect,[6],9.94%
same,Percent Effect,Homo sapiens,5.47%
same,Percent Effect,[7],-10.8%
same,Percent Effect,[8],-12.5%
same,Percent Effect,[9],-2.7%
NC(=O)CC1CCN(C(=O)CCOc2ccc(Cl)cc2)CC1,Percent Effect,[1],-3.65%
same,Percent Effect,[2],10.5%
same,Percent Effect,[3],2.65%
same,Percent Effect,[4],4.69%
same,Percent Effect,Trypanosoma cruzi,0.752%
same,Percent Effect,[5],-4.6%
same,Percent Effect,[6],8.19%
same,Percent Effect,Homo sapiens,1.27%
same,Percent Effect,[7],6.37%
same,Percent Effect,[8],12.2%
same,Percent Effect,[9],-8.66%
CC(C)N1CCn2c(nc3cc(C(N)=O)ccc32)C1,Percent Effect,[1],-8.72%
same,Percent Effect,[2],12%
same,Percent Effect,[3],-4.63%
same,Percent Effect,[4],7.53%
same,Percent Effect,Trypanosoma cruzi,0.393%
same,Percent Effect,[5],-8.63%
same,Percent Effect,[6],8.87%
same,Percent Effect,Homo sapiens,2.55%
same,Percent Effect,[7],2.12%
same,Percent Effect,[8],12.8%
same,Percent Effect,[9],-11.8%
CC(=O)N1CCC(C(=O)NCCN2CCCCC2)CC1,Percent Effect,[1],-1.49%
same,Percent Effect,[2],9.72%
same,Percent Effect,[3],-3.56%
same,Percent Effect,[4],-2.74%
same,Percent Effect,Trypanosoma cruzi,0.875%
same,Percent Effect,[5],1.77%
same,Percent Effect,[6],17.5%
same,Percent Effect,Homo sapiens,-6.46%
same,Percent Effect,[7],4.21%
same,Percent Effect,[8],5.13%
same,Percent Effect,[9],-2.32%
Cc1nn(C)c(C)c1C1CCCN1Cc1cccc(C(=O)N(C)C)c1 (stereo unspecified),Percent Effect,[1],-2.08%
same,Percent Effect,[2],7.59%
same,Percent Effect,[3],-8.35%
same,Percent Effect,[4],3.65%
same,Percent Effect,Trypanosoma cruzi,4.06%
same,Percent Effect,[5],0.76%
same,Percent Effect,[6],2.54%
same,Percent Effect,Homo sapiens,-16.6%
same,Percent Effect,[7],4.43%
same,Percent Effect,[8],8.86%
same,Percent Effect,[9],0.0198%
CCN(CC)CCNc1ncc(-c2cc(C)no2)c(-c2ccoc2C)n1,Percent Effect,[1],-7.13%
same,Percent Effect,[2],20.3%
same,Percent Effect,[3],6.82%
same,Percent Effect,[4],3.2%
same,Percent Effect,Trypanosoma cruzi,2.77%
same,Percent Effect,[5],-3.94%
same,Percent Effect,[6],8.74%
same,Percent Effect,Homo sapiens,0.0946%
same,Percent Effect,[7],5.38%
same,Percent Effect,[8],14.3%
same,Percent Effect,[9],-20.7%
